IL2 activator = IL-2 activation; activation, % (series mostly up to about 46 µM); AID 652025; IL-2 activation reporter assay, cell-based qHTS; stimulated with anti-CD3/CD4/CD28 beads; in transgenic mouse T cells; 0.065% of 360,000 active; in the data active = activation above about 50%; inconclusive = mostly about 30% to 49%
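Unstimulated transgenic mouse T cells, 750 per well, received compound and, after 60 minutes, anti-CD3/anti-CD4 bead plus anti-CD28 stimulation. EGFP and DsRed were quantified after 18 hours.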
Nrf2 inh = inhibitors of Nrf2 signaling | AID 504444 | A549 ARE-Fluc reporter, luciferase luminescence, 18-24 h | 2.1% of 360,000 active | Potency, µM (highest dose often 46 µM), hits mostly inhibitors; also: nearly all actives have a fitted effect of over 60% in size
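Concentration-response testing used A549 ARE_Fluc cells at 5000 cells/well. Following an 18-24 h compound incubation, viability was read by fluorescence (Ex 405/Em 525) and luciferase output by luminescence.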
Nrf2 activator = activators of Nrf2 (ARE) signaling | AREc32 ARE-luciferase reporter (MCF7-derived line), luminescence, 24 h | Potency, µM (highest dose often 46.1 µM), actives largely listed as activators | 0.31% of 410,000 active | AID 624171; also: nearly all actives have a fitted effect of over 65% in size
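Quantitative high-throughput format: AREc32 reporter cells, 1000 per well, received compound by pin transfer and were incubated 24 hr at 37 deg C, 5% CO2, before Steady-Glo luminescence detection.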
BRCA1 expr up = increases BRCA1 expression | Potency, µM (top dose mostly 46.1 µM), usual class: activators | MCF7-BRCA1-FFLuc reporter, luminescence, 48 h; response scale: scaled: vehicle 0%, 10 µM genistein 100% | AID 624202 | 1.1% of 380,000 active; also: nearly all actives have a fitted effect of over 80% in size
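Luminescence from a BRCA1-driven firefly luciferase in MCF7 cells was the read-out, taken 15 min after substrate addition following 48 h compound exposure at 37 °C. Data were normalized to a 10 microM genistein control and DMSO vehicle.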
p53 reactivator = mutant p53 re-activation in reporter cells; H1299 p53-A138V BP100-luciferase reporter, luminescence, 24 h; Potency, µM (top dose mostly 92.2 µM), hits mostly activators; 0.063% of 320,000 active; AID 504706; also: nearly all actives have a fitted effect of over 45% in size
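p53-null H1299 cells stably carrying temperature-sensitive p53-A138V and a BP100-luciferase reporter were pinned with compounds (4-point, 1:5 series) and held 24 hrs at 37 deg C. Luminescence was read 10 min after detection reagent.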
A549 tox = counter-screen for Nrf2 inhibitors: cytotoxicity in A549 cells | 0.16% of 390,000 active | AID 504648 | A549 ARE-Fluc cells, CellTiter-Fluor viability, 18-24 h | Potency, µM (doses to about 46 µM), hits mostly inhibitors
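Cytotoxicity counterscreen: CellTiter-Fluor fluorescence was measured in A549 ARE_Fluc cells after 18-24 h of compound exposure in a concentration series. The subsequent BugLite luminescent read reports ARE-luciferase activity.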
Large screens that a line does not name were inactive. Only some compounds are listed: those with a hit (about 3.2% of all), similar ones and a draw of the others. Unless noted, calls follow the shape of the dose curve; as a rule, active = well fitted curve in the direction sought with a large enough effect; inconclusive = small, poorly fitted or top-dose-only effect, or another doubt; inactive = no such curve, though single readings can be large; an effect the other way counts as inactive or inconclusive.

c1ccc(CNCc2nnc(-c3cc4ccccc4[nH]3)o2)cc1	none (no result: IL2 activator, Nrf2 activator, BRCA1 expr up, p53 reactivator)
COC(=O)c1ccc(OCC(O)Cn2nnc3ccccc32)cc1 (configuration not stated)	BRCA1 expr up 11µM
Cn1c(CC(=O)NC(C)(C)CO)c(Sc2ccccc2)c2ccccc21	none
Cc1ccc(-c2nnc(Nc3ccccc3)c3ccccc23)cc1S(=O)(=O)N1CCN(C)CC1	none (no result: IL2 activator, BRCA1 expr up, p53 reactivator)
O=C(C[N+]12CN3CN(CN(C3)C1)C2)c1ccc(Cl)cc1	none (no result: IL2 activator, Nrf2 inh, Nrf2 activator, p53 reactivator, A549 tox)
CCOC(=O)N1CCC(N2C(=O)c3ccccc3C2Nc2ccccc2C)CC1 (configuration not stated)	none
O=C(c1cccc(Cl)c1)N1CCN(c2ccccn2)CC1	none
CCc1nc(-c2cc(S(=O)(=O)N3CCN(c4ccc(F)cc4)CC3)ccc2OC)no1	none (no result: IL2 activator, BRCA1 expr up, p53 reactivator)
CCc1ccccc1NC(=O)Cn1c(=O)n(Cc2ccc(OC)cc2)c(=O)c2oc3ccccc3c21	none (no result: IL2 activator, BRCA1 expr up, p53 reactivator)
COc1cc(OC)c(OC)cc1/C=C1/Cc2ccccc2C1=O	IL2 activator 126.2, Nrf2 activator 5.62µM
CCc1c(C)nc2ncnn2c1N1CCC(C(=O)NCc2cccs2)CC1	Nrf2 inh 18µM
CC(=O)c1cccc(Nc2nc(-c3sc(N)nc3C)cs2)c1	none
Cc1cccn2c(=O)c3cc(C(=O)NCCc4ccc(S(N)(=O)=O)cc4)n(C)c3nc12	none (no result: IL2 activator, BRCA1 expr up, p53 reactivator)
COc1ccc(C)cc1Nc1n[n+](-c2ccccc2)c(-c2cc([N+](=O)[O-])cc(OC)c2O)s1	IL2 activator 180
Cc1nc(-c2cccc(NC(=O)c3ccc(Br)o3)c2)cs1	none
Cc1nc(-c2ccc(C(=O)Nc3cccc(Br)c3)cc2)cs1	Nrf2 inh 12µM, BRCA1 expr up inconclusive, A549 tox inconclusive
COc1ccc2nc(N3CCCCC3)c(C#N)cc2c1	Nrf2 inh inconclusive, BRCA1 expr up 11µM, p53 reactivator inconclusive
CCN(CC)C(=O)Cn1c(C)c(/C=C/c2cc[n+](C)cc2)c2ccccc21	IL2 activator 115 (no result: p53 reactivator)
Cc1ccc(S(=O)(=O)N2CCCCC2)cc1NC(=O)CSc1nncn1-c1ccccc1	Nrf2 inh 18µM
COc1ccc(-c2nc(CCNC(=O)c3c(F)cccc3Cl)cs2)cc1	none (no result: IL2 activator, Nrf2 inh, BRCA1 expr up, p53 reactivator)
COc1cccc(NC(=O)COC(=O)c2c3c(nc4ccccc24)CCC(C)C3)c1 (configuration not stated)	Nrf2 inh 16µM, A549 tox inconclusive
Cc1cc(C(=O)COc2ncnc3sccc23)c(C)n1C1CC1	BRCA1 expr up 8.91µM, p53 reactivator inconclusive
Cc1ccc(OC(=O)c2ccc(S(=O)(=O)N(C)C)cc2)c(-n2nc3ccccc3n2)c1	Nrf2 inh inconclusive, BRCA1 expr up 12.6µM, p53 reactivator inconclusive
O=C(COC(=O)c1ccc(O)cc1)c1ccc2c(c1)OCCO2	BRCA1 expr up 10µM
CCc1ccc(C(=O)COC(=O)C(Cc2ccccc2)NC(=O)C2CCC(C)CC2)cc1 (configuration not stated)	Nrf2 inh inconclusive
CCOc1ccc(Nc2c3ccccc3nc3ccccc23)cc1	A549 tox inconclusive
Cc1ccc(OC(=O)c2cccc(S(=O)(=O)N(C)C)c2)c(-n2nc3ccccc3n2)c1	BRCA1 expr up inconclusive, p53 reactivator inconclusive (no result: Nrf2 inh)
COc1cc(C2C=C(C34CC5CC(CC(C5)C3)C4)NC(=S)N2)cc(OC)c1OC (configuration not stated)	Nrf2 inh 23µM
